Compound in the experiment: C#CCNC(=O)CCSSCCC(=O)NCCc1ccc(C=O)c(C=O)c1
Description: lysine labeling ratio R10:1 (500 µM / 50 µM probe), SILAC-ABPP in living cells; higher = lower intrinsic lysine reactivity toward the probe, active = 2 or less. Particulars: HeLa; probe concentrations 500 vs 50 µM. An outline of the steps: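 For each lysine, R is the median over forward and reverse replicates of the filtered median MS1 peptide ratio of high probe to low probe. The probe, an alkyne-tagged, disulfide-linked lysine probe, was given at 500 µM or 50 µM to living SILAC light and heavy HeLa cells in PBS at room temperature, with label swaps. Values are capped at 20.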
Sequence of UniProt P35052 (P35052 whole entry): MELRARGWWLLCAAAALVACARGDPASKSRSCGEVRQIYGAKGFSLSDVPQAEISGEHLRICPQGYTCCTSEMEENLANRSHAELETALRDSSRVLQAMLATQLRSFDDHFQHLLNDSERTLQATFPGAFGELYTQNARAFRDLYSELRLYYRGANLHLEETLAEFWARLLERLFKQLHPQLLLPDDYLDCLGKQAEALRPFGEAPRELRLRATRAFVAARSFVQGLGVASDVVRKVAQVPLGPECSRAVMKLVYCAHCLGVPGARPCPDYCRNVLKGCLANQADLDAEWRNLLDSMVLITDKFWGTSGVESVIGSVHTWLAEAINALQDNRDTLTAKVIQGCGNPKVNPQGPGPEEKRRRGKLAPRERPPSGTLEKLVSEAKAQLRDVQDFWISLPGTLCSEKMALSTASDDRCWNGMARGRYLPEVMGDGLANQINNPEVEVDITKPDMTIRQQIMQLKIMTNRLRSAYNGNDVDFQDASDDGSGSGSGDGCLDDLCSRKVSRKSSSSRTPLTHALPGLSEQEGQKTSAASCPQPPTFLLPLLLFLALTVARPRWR
Sequence of UniProt P06727 (P06727 whole entry): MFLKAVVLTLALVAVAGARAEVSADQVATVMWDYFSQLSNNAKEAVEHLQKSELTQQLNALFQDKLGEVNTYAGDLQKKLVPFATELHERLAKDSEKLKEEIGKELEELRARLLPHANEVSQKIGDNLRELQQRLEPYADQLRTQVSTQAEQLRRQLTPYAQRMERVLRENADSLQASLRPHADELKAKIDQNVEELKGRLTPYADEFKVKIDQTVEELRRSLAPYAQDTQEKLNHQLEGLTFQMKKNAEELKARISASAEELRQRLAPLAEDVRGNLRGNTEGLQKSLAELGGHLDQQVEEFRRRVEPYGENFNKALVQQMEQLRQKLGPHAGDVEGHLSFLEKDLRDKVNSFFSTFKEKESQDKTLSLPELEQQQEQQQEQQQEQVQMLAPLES
Sequence of UniProt P22234 (P22234 whole entry): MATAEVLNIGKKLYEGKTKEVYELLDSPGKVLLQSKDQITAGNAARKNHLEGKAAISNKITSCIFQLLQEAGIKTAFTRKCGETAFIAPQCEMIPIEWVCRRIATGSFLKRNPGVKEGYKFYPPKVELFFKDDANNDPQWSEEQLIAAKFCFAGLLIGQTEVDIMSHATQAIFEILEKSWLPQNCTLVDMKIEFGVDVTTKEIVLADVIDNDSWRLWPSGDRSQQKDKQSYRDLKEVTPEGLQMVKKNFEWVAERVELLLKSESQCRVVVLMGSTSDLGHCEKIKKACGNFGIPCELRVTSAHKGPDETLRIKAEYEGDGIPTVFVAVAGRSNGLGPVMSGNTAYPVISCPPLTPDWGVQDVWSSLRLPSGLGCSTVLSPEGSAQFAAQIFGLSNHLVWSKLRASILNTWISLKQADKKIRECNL
Sequence of UniProt Q9Y6N7 (Q9Y6N7 whole entry): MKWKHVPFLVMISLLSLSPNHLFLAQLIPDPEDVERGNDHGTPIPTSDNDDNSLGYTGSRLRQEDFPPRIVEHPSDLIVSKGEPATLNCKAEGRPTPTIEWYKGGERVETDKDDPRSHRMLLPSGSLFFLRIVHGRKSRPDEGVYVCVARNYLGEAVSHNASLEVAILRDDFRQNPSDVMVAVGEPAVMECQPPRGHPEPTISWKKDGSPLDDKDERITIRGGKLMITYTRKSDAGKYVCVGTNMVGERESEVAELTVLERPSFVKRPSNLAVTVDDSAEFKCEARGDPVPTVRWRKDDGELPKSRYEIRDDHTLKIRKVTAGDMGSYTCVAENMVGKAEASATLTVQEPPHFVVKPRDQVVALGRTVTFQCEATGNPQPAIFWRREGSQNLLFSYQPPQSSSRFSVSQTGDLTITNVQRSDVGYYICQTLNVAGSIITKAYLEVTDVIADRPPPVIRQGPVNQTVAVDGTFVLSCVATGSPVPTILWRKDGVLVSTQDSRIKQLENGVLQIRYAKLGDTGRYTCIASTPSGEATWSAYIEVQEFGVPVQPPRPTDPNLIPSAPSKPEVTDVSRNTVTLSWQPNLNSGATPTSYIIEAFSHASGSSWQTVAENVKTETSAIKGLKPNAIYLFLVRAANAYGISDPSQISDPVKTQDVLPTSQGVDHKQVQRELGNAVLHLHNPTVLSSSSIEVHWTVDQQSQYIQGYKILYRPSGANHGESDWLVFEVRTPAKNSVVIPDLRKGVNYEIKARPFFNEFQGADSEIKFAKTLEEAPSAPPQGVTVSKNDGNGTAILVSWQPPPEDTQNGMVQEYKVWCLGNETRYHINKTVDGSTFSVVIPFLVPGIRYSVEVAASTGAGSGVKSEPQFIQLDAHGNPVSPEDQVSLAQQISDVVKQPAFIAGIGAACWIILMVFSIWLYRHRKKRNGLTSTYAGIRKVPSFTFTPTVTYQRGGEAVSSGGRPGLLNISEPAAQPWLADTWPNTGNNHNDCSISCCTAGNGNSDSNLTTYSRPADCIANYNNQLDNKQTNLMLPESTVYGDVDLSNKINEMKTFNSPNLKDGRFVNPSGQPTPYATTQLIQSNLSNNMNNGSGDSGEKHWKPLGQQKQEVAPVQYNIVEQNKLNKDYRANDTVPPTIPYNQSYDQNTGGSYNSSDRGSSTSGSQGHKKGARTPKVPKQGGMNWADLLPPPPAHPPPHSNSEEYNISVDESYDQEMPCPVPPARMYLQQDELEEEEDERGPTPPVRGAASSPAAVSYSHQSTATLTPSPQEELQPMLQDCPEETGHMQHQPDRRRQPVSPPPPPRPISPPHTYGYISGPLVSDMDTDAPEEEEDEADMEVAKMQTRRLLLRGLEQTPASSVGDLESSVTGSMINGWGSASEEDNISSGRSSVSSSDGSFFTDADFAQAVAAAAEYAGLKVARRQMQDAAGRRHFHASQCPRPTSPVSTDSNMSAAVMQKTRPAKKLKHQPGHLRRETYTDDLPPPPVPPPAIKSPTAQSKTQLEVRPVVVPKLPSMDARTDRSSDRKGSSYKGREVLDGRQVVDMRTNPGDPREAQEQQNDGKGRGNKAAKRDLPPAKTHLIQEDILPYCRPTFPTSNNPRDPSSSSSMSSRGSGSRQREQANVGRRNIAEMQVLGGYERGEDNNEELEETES
Sequence of UniProt P15328 (P15328 whole entry, looked up): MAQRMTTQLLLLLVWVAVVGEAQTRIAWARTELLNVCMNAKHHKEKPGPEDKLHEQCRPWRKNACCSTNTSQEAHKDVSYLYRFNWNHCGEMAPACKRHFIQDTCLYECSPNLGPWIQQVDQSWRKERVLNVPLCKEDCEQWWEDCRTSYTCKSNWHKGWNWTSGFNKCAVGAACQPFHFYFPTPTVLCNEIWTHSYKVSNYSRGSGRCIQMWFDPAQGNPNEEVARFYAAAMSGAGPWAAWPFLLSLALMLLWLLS
Sequence of UniProt P49368 (P49368 whole entry): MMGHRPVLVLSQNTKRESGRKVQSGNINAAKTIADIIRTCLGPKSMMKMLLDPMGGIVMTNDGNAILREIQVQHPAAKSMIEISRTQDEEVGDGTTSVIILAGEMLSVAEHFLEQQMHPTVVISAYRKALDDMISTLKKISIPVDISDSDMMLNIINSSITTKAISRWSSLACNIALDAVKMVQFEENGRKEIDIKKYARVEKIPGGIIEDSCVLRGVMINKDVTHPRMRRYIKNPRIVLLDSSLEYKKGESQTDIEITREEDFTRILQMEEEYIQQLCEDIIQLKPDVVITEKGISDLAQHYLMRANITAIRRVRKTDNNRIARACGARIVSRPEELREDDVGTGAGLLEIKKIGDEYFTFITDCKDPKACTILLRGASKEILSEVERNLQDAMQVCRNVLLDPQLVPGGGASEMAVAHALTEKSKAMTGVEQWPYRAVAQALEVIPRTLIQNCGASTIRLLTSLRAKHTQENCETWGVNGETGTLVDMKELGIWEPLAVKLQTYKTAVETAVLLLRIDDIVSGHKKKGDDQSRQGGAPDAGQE
Sequence of UniProt P09496 (P09496 whole entry): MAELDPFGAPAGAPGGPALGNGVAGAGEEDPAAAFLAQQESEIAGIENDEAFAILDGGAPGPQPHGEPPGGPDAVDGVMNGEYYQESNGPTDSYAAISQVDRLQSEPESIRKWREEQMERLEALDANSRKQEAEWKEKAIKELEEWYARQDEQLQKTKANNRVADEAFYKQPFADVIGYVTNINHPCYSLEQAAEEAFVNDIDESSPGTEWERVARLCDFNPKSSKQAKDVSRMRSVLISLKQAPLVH
Sequence of UniProt P26641 (P26641 whole entry): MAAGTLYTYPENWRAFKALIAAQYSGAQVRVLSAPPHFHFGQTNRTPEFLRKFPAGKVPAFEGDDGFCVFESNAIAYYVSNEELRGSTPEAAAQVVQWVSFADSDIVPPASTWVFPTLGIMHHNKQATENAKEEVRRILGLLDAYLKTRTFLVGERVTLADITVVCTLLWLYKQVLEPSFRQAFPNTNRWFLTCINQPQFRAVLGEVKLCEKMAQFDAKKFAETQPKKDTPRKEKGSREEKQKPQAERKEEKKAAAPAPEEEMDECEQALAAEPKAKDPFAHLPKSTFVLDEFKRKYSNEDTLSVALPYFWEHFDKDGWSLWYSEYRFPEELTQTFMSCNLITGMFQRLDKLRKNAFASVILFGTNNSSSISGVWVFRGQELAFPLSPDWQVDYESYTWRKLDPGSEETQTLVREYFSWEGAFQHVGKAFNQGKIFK
Sequence of UniProt P07355 (P07355 whole entry): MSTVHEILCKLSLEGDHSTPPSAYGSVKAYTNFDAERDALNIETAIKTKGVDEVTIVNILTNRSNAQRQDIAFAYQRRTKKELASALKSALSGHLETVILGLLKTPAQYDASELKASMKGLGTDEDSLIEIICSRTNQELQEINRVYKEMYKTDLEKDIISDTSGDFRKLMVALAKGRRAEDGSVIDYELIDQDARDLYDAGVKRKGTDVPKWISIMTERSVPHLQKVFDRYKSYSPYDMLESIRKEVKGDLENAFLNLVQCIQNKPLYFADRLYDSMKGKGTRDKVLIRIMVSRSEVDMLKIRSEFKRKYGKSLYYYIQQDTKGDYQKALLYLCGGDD
Turning to “GPC1 (lysine site: K42) (UniProt P35052)”, the “lysine labeling ratio R10:1” value was 2.38 (inactive).
On to “FRAS1 (lysine site: K3093) (UniProt Q86XX4)”, for which the “lysine labeling ratio R10:1” value is 3.29 (inactive).
For UniProt Q9BSJ8 (lysine site: K197) the value was 5.31 (inactive); for “FOLR1 (lysine site: K136) (UniProt P15328)”, 7.36 (inactive).
As for UniProt O95084 (lysine site: K331), the “lysine labeling ratio R10:1” value was 4.02 (inactive).
In the case of “PAICS (lysine site: K286) (UniProt P22234)”, the “lysine labeling ratio R10:1” value is 1.42 (active).
For the target “CCT3 (lysine site: K249) (UniProt P49368)”, the “lysine labeling ratio R10:1” value was 1.76 (active).
Regarding “ANXA2 (lysine site: K204) (UniProt P07355)”, the “lysine labeling ratio R10:1” value was 7.37 (inactive).
Take UniProt Q15149 (lysine site: K2047): the “lysine labeling ratio R10:1” value was 0.91 (active).
In the case of “SPTAN1 (lysine site: K296) (UniProt Q13813)”, the “lysine labeling ratio R10:1” value is 2.12 (inactive).
Regarding UniProt Q9UHN6 (lysine site: K856), the “lysine labeling ratio R10:1” value was 0.771 (active).
Consider “CCT2 (lysine site: K154) (UniProt P78371)”, for which the “lysine labeling ratio R10:1” value is 3.78 (inactive).
With “CLTA (lysine site: K141) (UniProt P09496)” the figure was 2.25 (inactive); with “DYNC1H1 (lysine site: K3621) (UniProt Q14204)”, 3.03 (inactive); with “ROBO1 (lysine site: K733) (UniProt Q9Y6N7)”, 5.78 (inactive).
With “APOA4 (lysine site: K79) (UniProt P06727)” the figure was 1.22 (active); with “EEF1G (lysine site: K401) (UniProt P26641)”, 2.74 (inactive).

(Values after the supplement of paper PMC11001985.)
